# Source: PubChem BioAssay
# Rango dissoc inh = qHTS Assay for Inhibitors of RanGTP induced Rango (Ran-regulated importin-beta cargo) - Importin beta complex dissociation. Potency, µM (highest dose often 46.1 µM), for the others: top-dose activity change, negative = inhibition. Biochemical FRET Rango-importin beta, RanGTP-induced dissociation. AID 540253, 2011. 0.071% of 340,000 active; calls by dose curve; also: potency is read from the fitted curve at half-maximal effect; % of control where 0% means no effect; nearly all actives have a fitted effect of over 45% in size
#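 Rango FRET biosensor (snurportin-1 IBB flanked by N-terminal EYFP and C-terminal CFP10) at 0.1 uM, with 0.25 uM importin beta in PBS, 1mM DTT, 0.02% Tween-20, 0.1% BSA. 0.6 uM Ran, 2mM GTP and 0.2 uM RCC1 were then added for 45 min at room temperature. Inhibition read as loss of FRET rise.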
# CCT modulator = High-Throughput Screening for Modulators of Cytosolic Chaperonin Activity; purified chaperonin ATPase assay, HTRF ADP detection, 30 min; activity change, % (test concentration not listed), hits read low; 0.3% of 360,000 active; AID 651819, 2012; in the data active = activity change below about -30%; also: % is scaled to controls: 0 for no effect and ±100 for the full control effect
#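 Enzyme 40 or 20 nM (batch-dependent) in Tris pH 7.4/KCl/MgCl2/DTT; cpd 76 uM single point; ATP 10 uM; 30 min 37 °C; Transcreener ADP HTRF detection, 30 min RT; ratio 665/615.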
# Rango complex inh = qHTS Assay for Inhibitors of Rango (Ran-regulated importin-beta cargo) - Importin beta complex formation; AID 540263, 2011; Potency, µM (doses to about 92.2 µM), for the others: at the highest dose inhibition of complex formation; 0.031% of 340,000 active; Rango CFP/YFP FRET sensor + importin beta, 45 min; calls by dose curve;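 also: potency is read from the fitted curve at half-maximal effect; 0% = DMSO wells and 100% = buffer wells lacking importin beta; nearly all actives have a fitted effect of over 15% in size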
#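 Inhibition scored from the CFP 486 nm/YFP 530 nm FRET ratio 45 min after adding 0.125 microM importin beta to 50 nM Rango biosensor preincubated 5 min with compound (room temperature, PBS with DTT, Tween-20, BSA). No-importin wells as positive control.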
# B2AR arrestin = qHTS assay of beta-arrestin-biased ligands of beta2-adrenergic receptor | Beta-2 adrenergic receptor (Homo sapiens), P07550 | beta-arrestin recruitment to beta2AR, cell-based reporter | Potency, µM (top dose mostly 46.1 µM), without a hit: at the top dose activation, most hits filed as activators | 0.02% of 330,000 active | AID 492947, 2010;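 also: potency is read from the fitted curve at half-maximal effect; 0% = DMSO controls and full agonism = EC100 isoproterenol or metaproterenol; nearly all actives have a fitted effect of over 65% in size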
# Target sequence (P07550 whole entry, looked up): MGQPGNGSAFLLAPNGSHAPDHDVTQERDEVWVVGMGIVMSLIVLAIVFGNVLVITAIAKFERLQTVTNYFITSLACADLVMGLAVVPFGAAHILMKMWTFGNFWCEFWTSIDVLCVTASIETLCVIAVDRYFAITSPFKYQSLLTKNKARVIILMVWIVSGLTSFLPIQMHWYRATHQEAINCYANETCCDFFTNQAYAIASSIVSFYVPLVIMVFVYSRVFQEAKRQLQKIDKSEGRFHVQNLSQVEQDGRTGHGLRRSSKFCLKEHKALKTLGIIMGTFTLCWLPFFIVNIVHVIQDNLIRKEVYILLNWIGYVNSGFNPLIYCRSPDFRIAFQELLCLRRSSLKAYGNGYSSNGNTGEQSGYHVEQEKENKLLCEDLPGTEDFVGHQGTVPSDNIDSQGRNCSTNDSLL
# MmCpn inh = Inhibitors of TCP-1 ring complex (TRiC) of Methanococcus maripaludis (MmCpn): qHTS | Chaperonin Mm-Cpn (Methanococcus maripaludis) | purified Mm-Cpn ATPase, ADP Transcreener TR-FRET | Potency, µM (doses to about 76.9 µM), without a hit: at the highest dose activity, negative = inhibition, hits mostly inhibitors | 0.031% of 330,000 active; also: potency is read from the fitted curve at half-maximal effect; % is scaled to controls: 0 for no effect and ±100 for the full control effect; nearly all actives have a fitted effect of over 80% in size
#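 ATPase read-out: TR-FRET ADP immunoassay (anti-ADP Eu cryptate vs ADP-d2), ex 320 nm, em 590/665 nm; signal drops as ADP forms. Enzyme 25 nM, ATP 10 uM, 30 min at 37°C after 10 min compound preincubation.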
# An asterisk follows results filed as active; ? = inconclusive; . = not tested or not shown; [ ] = another dose, or the depositor's remark. In the library only some 0.43% were active in any assay of this set; here they are far more common. Unless noted, calls follow the shape of the dose curve; as a rule, active = well fitted curve in the direction sought with a large enough effect; inconclusive = small, poorly fitted or top-dose-only effect, or another doubt; inactive = no such curve, though single readings can be large; an effect the other way counts as inactive or inconclusive.
SMILES,Rango dissoc inh,CCT modulator,Rango complex inh,B2AR arrestin,MmCpn inh
CC(=O)N[C@@H](Cc1ccc(O)cc1)C(=O)N[C@H](C(=O)N[C@@H](C)C(=O)N[C@H](C#N)CC(=O)O)C(C)C,.,.,.,0%,1%
Cc1csc(=O)n1CCC(=O)OCC(=O)NCc1ccc(F)cc1,-3%,-1,3%,0%,2%
Cc1cc(=O)oc2c(CN3CCCC3)c(O)c(Cl)cc12,15µM*,-1,?,0%,-14%
CC1CCCN(CCCNC(=O)c2nn(C)c3c2CS(=O)(=O)c2ccccc2-3)C1 (centres undefined),6%,-76*,-1%,0%,-2%
COc1cccc(N2CCN(S(=O)(=O)c3ccc4c(c3)NC(=O)C(C)C(=O)N4)CC2)c1 (centres undefined),7%,-3,3%,0%,0%
O=C(c1cccnc1)N1CCc2ccccc21,-1%,0,-2%,-2%,-4%
O=C(Nc1cccnc1)c1cc2c(s1)-c1ccccc1OC2,6%,-71*,-1%,0%,-1%
C=CCN1C(=O)/C(=C\c2ccc(OC(=O)c3ccco3)c(OC)c2)SC1=S,-12%,-84*,16%,-1%,-1%
Cc1ccc(C)c(N(C)C(=O)c2ccc3c(=O)n4c(nc3c2)CCCCC4)c1,1%,-72*,0%,0%,1%
COc1cc(/C=C2\SC(c3ccc(C)cc3)=NC2=O)cc(OC)c1OC,-20%,-64*,-1%,3%,-1%
Cc1ccc(/C(O)=C2\C(=O)C(=O)N(CCCN3CCOCC3)C2c2ccccc2F)cc1 (centres undefined),.,-40*,.,.,.
CCOC(=O)c1c(S(=O)(=O)NCC(=O)N2CCN(c3ccc(OC)cc3)CC2)c(C)n(C)c1C,-5%,-3,-3%,0%,1%
Cc1ccc(S(=O)(=O)Oc2ccc(/C=C(/NC(=O)c3ccccc3)C(=O)Nc3ccccc3)cc2)cc1,15%,-67*,-1%,0%,3%
COc1ccc([C@]23Cc4cc(OC)c(OC)cc4C(O2)c2c(c4ccccc4oc2=O)O3)cc1,.,.,.,0%[9.22 µM],0%[15.4 µM]
CCC(NC(C)C)C(O)c1ccc(O)c2[nH]c(=O)ccc12 (centres undefined),-15%,-2,?,0.18µM*,-4%
CC(C)(C)c1n[nH]c(=S)n(/N=C/c2cccs2)c1=O,-2%,-35*,-3%,2%,0%
O=c1[nH]c2cnn(-c3ccccc3)c2c(=O)n1O,8%,2,-1%,.,.
CCN1C(=NCCN2CCOCC2)N[C@@H](CCc2ccccc2)C(C(=O)OC)=C1C,.,.,.,0%,-3%
O=C(COC(=O)c1cc(-c2cccc3ccccc23)nc2ccccc12)NC1CCS(=O)(=O)C1 (centres undefined),-6%,-112*,-1%,3%,?
O=C(O)C1CCCN(S(=O)(=O)c2cccs2)C1 (centres undefined),-11%,-1,-3%,0%,-1%
O=C(CSc1nnc(-c2cccnc2)n1Cc1ccco1)c1ccccc1,-14%,-1,0%,0%,0%
COCc1nn2c(N)c(-c3ccccc3)cnc2c1-c1ccccc1,0%,-44*,3%,-1%,-2%
CC(=O)Nc1ccc(S(=O)(=O)NCCc2cn3nc(C)c(C)nc3n2)cc1,-3%,-79*,-2%,3%,0%
Cc1cccc2cc(C#N)c(SCC(=O)N3CC(=O)Nc4ccccc43)nc12,-6%,-45*,?,0%,?
Cc1c(C(=O)c2ccc(F)cc2)c2ccccn2c1CCc1ccccn1,-5%,0,-3%,0%,3%
SMILES,Rango dissoc inh,CCT modulator,Rango complex inh,B2AR arrestin,MmCpn inh
CC1CCCCC1NC(=O)COC(=O)c1c2c(nc3ccccc13)/C(=C\c1ccco1)CC2 (centres undefined),2.3µM*,1,?,.,.
O=C(NCc1cccnc1)c1cc(C(=O)NCc2cccnc2)cc([N+](=O)[O-])c1,.,0,.,.,.
c1cn2cc(-c3ccc4c(c3)OCO4)nc2s1,-10%,-63*,0%,0%,2%
Cc1ccc(C(C)NC(=O)COC(=O)C2=COCCO2)cc1C (centres undefined),-11%,1,-1%,0%,-24%
Cc1cc(=O)oc2cc(O)cc(OCc3ccccc3)c12,8.2µM*,1,?,.,.
CCOc1ccc(NC(=O)CCC(=O)NNC(=O)COc2ccc(C)cc2)cc1,-11%,1,0%,0%,1%
O=C(COC(=O)COc1ccccc1F)Nc1ccc(Cl)cn1,-12%,-2,-2%,-1%,0%
COc1ccccc1-c1noc2c1C(=O)N(Cc1cn(-c3ccccc3)nn1)CC2,.,1,.,.,.
CN(Cc1c(C(=O)N/N=C/c2ccccc2O)nnn1-c1nonc1N)C1CCCCC1,.,-3,.,.,.
CC1CCN(C(C(=O)Nc2ccc3c(c2)OCO3)c2ccccc2)CC1 (centres undefined),10%,-84*,-4%,0%,0%
Cc1cc2c(c(=O)n1Cc1ccccc1)C1O[C@](c3ccsc3)(Cc3cc(C#N)ccc31)O2,.,.,.,0%[9.22 µM],1%[15.4 µM]
CC1CCCC(C)N1C(=O)Cn1cnc2cc([N+](=O)[O-])ccc2c1=O (centres undefined),-6%,1,-4%,0%,2%
CCCCNC(=O)Cn1c(=O)c2c(ncn2CC)n(Cc2ccccc2)c1=O,9%,-4,2%,-1%,1%
Cc1cccc2c1-c1sc(C(=O)Nc3cccnc3)cc1CO2,?,1,?,0%,-1%
O=C(CCc1ccccc1)Nc1ccc(Cl)cn1,8%,-53*,4%,-2%,1%
Cc1ccc(/C=C/C(=O)c2ccccc(=O)c2O)c(C)c1,8.2µM*,-3,?,?,0%
COC(=O)c1c(-c2ccc(OC)cc2)sc2ccc(N3CCOCC3)cc12,1%,-1,-1%,0%,50µM*
COc1ccc(-c2nc3ccccc3o2)cc1NC(=O)CSc1ccc(Cl)cc1,-1%,-90*,-4%,3%,1%
Cc1n[nH]c(C)c1CCCCOc1ccccc1,-3%,-3,0%,0%,1%
CC(C)(C)c1ccc(NC(=O)c2ccccc2)c([N+](=O)[O-])c1,14%,-41*,3%,-1%,2%
O=C(O)c1ccc(-c2ncc[nH]2)cc1,2%,0,5%,0%,-2%
COc1ccc(OC)c2c1cc(C(=O)N[C@@H](Cc1ccccc1)C(=O)O)n2C,1%,-5,0%,-1%,0%
Cc1nn(CC(C)C)c(Cl)c1C(=O)NCC1CCCO1 (centres undefined),.,1,.,.,.
